# Assay results published in the supplement of paper PMC10849652.
# Targets with a hit are over-represented here; the source holds about 8,800 in all. About 0.5% of all pairs of compound and target were hits. Unmarked numbers belong to inactive results.
# Key:
# Assay in all cases: log2 fold change, soluble protein after heating vs DMSO (PISA); higher = thermal stabilisation; K562 lysate, 10 uM; active = over 0.2 and 3.5 SD of the protein, either way, in both replicates (recomputed)
# alvocidib = compound: CN1CC[C@H](c2c(O)cc(O)c3c(=O)cc(-c4ccccc4Cl)oc23)[C@H](O)C1 [alvocidib]
# Summary of the method: (§1)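 Following dounce homogenisation of K562 pellets in PBS pH 7.4 with 1 mM MgCl2, crude extract at 1 mg/mL protein was incubated for 30 min with 10 μM compound. Aliquots were then heated for 3 min over 48°C-58°C and pooled, NP-40 was added to 0.5% at 4°C, and soluble protein was recovered as the supernatant at 21,000xg for 90 min. Channel-sum-equalised TMTpro 16plex LC-MS/MS quantified this protein. Each value, from duplicates, is a log-two fold change in thermal stability relative to solvent controls.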
# Tubastatin A = compound: CN1CCc2c(c3ccccc3n2Cc2ccc(C(=O)NO)cc2)C1 [Tubastatin A]
# Summary of the method: as §1
# [1] = compound: CNC(=O)C1=CC=CC=C1NC2=NC(=NC=C2Cl)NC3=C(C=C(C=C3)N4CCOCC4)OC
# Summary of the method: as §1
# defactinib = compound: CNC(=O)c1ccc(Nc2ncc(C(F)(F)F)c(NCc3nccnc3N(C)S(C)(=O)=O)n2)cc1 [defactinib]
# Summary of the method: as §1
# [2] = compound: CNc1nc(-c2ccc3c(N)n[nH]c3c2)cc(N2C[C@@H](C(=O)NC3CCCCC3)CC[C@H]2C)n1
# Summary of the method: as §1
# encorafenib = compound: COC(=O)N[C@@H](C)CNc1nccc(-c2cn(C(C)C)nc2-c2cc(Cl)cc(NS(C)(=O)=O)c2F)n1 [encorafenib]
# Summary of the method: as §1
# [3] = compound: COC(=O)[C@H](CCSC)NC(=O)C1=C(C=C(C=C1)NC[C@H](CS)N)C2=CC=CC=C2
# Summary of the method: as §1
# alisertib = compound: COc1cc(Nc2ncc3c(n2)-c2ccc(Cl)cc2C(c2c(F)cccc2OC)=NC3)ccc1C(=O)O [alisertib]
# Summary of the method: as §1
# [4] = compound: COc1cc2nc(-c3cc(F)ccc3O)nc(N[C@@H]3CNC[C@H]3C(C)(C)O)c2cc1OC
# Summary of the method: as §1
# gefitinib = compound: COc1cc2ncnc(Nc3ccc(F)c(Cl)c3)c2cc1OCCCN1CCOCC1 [gefitinib]
# Summary of the method: as §1
# lapatinib = compound: CS(=O)(=O)CCNCc1ccc(-c2ccc3ncnc(Nc4ccc(OCc5cccc(F)c5)c(Cl)c4)c3c2)o1 [lapatinib]
# Summary of the method: as §1
# pictilisib = compound: CS(=O)(=O)N1CCN(Cc2cc3nc(-c4cccc5[nH]ncc45)nc(N4CCOCC4)c3s2)CC1 [pictilisib]
# Summary of the method: as §1
# crizotinib = compound: C[C@@H](Oc1cc(-c2cnn(C3CCNCC3)c2)cnc1N)c1c(Cl)ccc(F)c1Cl [crizotinib]
# Summary of the method: as §1
# [5] = compound: C[C@H](C1=CC=C(C=C1)C(=O)NC2=C3C=CNC3=NC=C2)N
# Summary of the method: as §1
# duvelisib = compound: C[C@H](Nc1ncnc2nc[nH]c12)c1cc2cccc(Cl)c2c(=O)n1-c1ccccc1 [duvelisib]
# Summary of the method: as §1
# gandotinib = compound: Cc1cc(Nc2cc(CN3CCOCC3)c3nc(C)c(Cc4ccc(Cl)cc4F)n3n2)n[nH]1 [gandotinib]
# Summary of the method: as §1
# tozasertib = compound: Cc1cc(Nc2cc(N3CCN(C)CC3)nc(Sc3ccc(NC(=O)C4CC4)cc3)n2)n[nH]1 [tozasertib]
# Summary of the method: as §1
# doramapimod = compound: Cc1ccc(-n2nc(C(C)(C)C)cc2NC(=O)Nc2ccc(OCCN3CCOCC3)c3ccccc23)cc1 [doramapimod]
# Summary of the method: as §1
# bafetinib = compound: Cc1ccc(NC(=O)c2ccc(CN3CC[C@H](N(C)C)C3)c(C(F)(F)F)c2)cc1Nc1nccc(-c2cncnc2)n1 [bafetinib]
# Summary of the method: as §1
# [6] = compound: Cc1cccc(CC(=O)N2CCc3c2ccc(-c2cn(C)c4ncnc(N)c24)c3F)n1
# Summary of the method: as §1
# Sequence of UniProt P52756 (P52756 whole entry, looked up): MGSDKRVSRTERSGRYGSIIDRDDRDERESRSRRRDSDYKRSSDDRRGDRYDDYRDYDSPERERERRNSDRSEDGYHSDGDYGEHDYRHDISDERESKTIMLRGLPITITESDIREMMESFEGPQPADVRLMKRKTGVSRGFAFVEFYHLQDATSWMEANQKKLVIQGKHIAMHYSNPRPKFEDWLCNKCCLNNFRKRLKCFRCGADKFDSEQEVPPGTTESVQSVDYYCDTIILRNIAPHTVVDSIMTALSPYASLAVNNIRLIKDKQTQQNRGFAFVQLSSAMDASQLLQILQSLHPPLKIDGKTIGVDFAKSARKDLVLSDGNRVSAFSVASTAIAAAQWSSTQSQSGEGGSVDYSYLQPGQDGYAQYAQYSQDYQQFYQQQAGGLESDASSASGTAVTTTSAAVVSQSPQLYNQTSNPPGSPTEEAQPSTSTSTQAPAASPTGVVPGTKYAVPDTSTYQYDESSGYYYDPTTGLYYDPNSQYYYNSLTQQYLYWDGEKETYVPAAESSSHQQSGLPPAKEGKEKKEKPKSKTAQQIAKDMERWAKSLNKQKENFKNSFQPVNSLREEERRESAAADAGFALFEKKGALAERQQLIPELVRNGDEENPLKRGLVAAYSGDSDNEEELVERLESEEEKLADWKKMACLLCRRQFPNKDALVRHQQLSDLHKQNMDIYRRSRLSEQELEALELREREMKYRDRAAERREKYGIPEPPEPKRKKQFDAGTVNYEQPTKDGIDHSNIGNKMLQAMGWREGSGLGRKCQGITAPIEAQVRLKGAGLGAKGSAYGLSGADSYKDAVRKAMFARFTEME
# Sequence of UniProt O95248 (O95248 whole entry, looked up): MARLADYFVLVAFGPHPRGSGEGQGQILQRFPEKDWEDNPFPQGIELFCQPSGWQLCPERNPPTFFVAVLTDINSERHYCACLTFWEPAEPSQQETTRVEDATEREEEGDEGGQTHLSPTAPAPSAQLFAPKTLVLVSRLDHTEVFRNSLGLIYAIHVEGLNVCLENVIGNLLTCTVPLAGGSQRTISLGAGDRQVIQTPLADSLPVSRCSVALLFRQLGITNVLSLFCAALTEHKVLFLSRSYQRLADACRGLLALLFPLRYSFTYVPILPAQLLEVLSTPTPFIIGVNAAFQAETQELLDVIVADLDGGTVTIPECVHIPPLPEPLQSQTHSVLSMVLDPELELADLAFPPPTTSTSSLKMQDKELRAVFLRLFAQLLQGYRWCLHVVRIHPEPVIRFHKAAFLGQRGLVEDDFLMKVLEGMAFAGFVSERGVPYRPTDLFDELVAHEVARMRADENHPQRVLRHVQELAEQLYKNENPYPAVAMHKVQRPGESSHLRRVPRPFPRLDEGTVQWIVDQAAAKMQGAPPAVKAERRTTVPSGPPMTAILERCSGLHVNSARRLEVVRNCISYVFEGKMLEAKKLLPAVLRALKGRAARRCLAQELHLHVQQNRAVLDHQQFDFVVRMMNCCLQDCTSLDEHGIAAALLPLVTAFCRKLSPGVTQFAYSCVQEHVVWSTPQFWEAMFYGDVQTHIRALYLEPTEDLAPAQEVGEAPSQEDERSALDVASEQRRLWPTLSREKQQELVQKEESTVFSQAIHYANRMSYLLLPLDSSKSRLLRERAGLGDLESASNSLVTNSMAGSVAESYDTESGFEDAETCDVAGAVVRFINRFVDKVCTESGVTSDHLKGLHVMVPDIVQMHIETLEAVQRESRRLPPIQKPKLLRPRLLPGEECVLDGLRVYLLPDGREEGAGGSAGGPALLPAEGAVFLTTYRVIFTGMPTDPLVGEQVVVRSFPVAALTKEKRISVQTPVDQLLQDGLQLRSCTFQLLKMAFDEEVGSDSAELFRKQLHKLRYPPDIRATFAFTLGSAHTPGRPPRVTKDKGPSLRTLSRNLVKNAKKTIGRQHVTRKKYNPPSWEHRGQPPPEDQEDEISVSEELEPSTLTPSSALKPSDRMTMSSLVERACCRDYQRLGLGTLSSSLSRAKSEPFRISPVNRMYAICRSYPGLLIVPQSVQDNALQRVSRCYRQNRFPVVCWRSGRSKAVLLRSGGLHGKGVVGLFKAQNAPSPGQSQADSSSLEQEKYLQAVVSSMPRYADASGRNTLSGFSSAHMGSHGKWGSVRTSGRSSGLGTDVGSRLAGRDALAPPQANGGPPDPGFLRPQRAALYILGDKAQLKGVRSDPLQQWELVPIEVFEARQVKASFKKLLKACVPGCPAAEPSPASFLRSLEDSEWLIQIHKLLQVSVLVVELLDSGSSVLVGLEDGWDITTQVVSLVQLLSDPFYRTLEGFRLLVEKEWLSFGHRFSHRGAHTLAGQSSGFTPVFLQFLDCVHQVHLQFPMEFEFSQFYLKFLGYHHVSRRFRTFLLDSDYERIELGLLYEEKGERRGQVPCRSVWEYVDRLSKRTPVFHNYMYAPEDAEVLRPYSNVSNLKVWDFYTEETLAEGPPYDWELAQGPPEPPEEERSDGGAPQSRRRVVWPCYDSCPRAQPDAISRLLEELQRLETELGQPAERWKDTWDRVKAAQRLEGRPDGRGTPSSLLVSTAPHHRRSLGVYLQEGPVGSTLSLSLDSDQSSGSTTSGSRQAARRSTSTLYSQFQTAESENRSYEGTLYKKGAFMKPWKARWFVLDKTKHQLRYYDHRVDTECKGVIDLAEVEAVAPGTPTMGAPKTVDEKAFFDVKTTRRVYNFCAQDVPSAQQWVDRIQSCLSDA
# Sequence of UniProt Q9Y3T6 (Q9Y3T6 whole entry, looked up, one chain of several): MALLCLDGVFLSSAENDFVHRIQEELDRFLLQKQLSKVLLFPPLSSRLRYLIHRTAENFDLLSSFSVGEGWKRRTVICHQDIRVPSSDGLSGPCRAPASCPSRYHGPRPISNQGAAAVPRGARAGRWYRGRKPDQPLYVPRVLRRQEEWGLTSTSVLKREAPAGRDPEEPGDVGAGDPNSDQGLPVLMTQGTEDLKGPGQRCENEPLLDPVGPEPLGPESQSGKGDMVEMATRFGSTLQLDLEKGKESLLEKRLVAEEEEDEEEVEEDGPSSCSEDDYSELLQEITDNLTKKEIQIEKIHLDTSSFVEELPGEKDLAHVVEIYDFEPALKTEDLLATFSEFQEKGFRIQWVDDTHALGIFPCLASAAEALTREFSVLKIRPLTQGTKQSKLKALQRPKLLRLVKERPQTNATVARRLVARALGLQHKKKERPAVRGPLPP
# Sequence of UniProt P31949 (P31949 whole entry, looked up): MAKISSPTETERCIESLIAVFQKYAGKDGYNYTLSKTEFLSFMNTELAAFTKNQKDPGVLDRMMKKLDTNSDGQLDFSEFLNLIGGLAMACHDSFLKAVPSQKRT
# Sequence of UniProt Q99708 (Q99708 whole entry, looked up): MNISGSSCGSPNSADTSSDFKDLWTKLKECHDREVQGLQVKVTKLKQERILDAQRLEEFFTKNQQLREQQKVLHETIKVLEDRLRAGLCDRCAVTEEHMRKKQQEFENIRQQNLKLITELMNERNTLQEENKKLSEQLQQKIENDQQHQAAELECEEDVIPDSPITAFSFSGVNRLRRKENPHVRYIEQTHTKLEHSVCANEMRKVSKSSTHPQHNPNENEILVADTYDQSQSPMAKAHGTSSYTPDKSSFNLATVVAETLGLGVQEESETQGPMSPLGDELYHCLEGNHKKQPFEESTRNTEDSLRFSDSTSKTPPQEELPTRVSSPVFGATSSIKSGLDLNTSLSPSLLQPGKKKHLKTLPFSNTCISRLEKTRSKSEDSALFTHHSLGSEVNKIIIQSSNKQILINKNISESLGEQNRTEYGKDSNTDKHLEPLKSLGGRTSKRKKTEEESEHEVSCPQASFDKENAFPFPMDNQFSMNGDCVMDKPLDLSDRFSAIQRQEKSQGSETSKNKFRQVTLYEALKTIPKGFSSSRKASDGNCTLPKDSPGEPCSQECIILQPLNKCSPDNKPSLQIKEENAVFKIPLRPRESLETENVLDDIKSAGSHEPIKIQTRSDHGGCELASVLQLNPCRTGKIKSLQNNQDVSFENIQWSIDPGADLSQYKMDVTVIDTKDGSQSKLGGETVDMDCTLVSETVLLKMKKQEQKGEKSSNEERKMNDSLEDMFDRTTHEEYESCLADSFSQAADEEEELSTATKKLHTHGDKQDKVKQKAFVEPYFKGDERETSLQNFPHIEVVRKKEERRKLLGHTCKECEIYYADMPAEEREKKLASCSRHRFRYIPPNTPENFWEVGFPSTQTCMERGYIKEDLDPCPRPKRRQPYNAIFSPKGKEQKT
# Sequence of UniProt P55735 (P55735 whole entry, looked up): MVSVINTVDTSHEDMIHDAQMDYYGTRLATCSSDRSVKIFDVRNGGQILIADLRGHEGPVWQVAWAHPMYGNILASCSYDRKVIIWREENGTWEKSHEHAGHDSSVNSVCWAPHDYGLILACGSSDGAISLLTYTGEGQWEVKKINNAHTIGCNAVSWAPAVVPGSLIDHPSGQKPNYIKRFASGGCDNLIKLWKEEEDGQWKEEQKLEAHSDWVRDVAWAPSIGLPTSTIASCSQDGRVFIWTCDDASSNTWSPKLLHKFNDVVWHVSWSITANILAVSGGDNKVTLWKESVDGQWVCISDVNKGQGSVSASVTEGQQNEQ
# Sequence of UniProt Q02094 (Q02094 whole entry, looked up): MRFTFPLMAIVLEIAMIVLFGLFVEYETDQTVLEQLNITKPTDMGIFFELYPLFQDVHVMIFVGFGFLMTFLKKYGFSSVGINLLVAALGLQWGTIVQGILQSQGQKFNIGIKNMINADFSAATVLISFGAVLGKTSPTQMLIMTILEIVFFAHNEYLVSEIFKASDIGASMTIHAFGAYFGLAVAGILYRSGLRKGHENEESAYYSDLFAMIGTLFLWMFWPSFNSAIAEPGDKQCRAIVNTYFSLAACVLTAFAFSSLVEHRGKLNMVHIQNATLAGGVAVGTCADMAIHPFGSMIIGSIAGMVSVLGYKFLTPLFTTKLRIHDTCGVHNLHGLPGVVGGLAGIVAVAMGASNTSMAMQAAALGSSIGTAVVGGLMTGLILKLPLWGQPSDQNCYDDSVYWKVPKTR
Target,log2 fold change (alvocidib),log2 fold change (Tubastatin A),log2 fold change [1],log2 fold change (defactinib),log2 fold change [2],log2 fold change (encorafenib),log2 fold change [3],log2 fold change (alisertib),log2 fold change [4],log2 fold change (gefitinib),log2 fold change (lapatinib),log2 fold change (pictilisib),log2 fold change (crizotinib),log2 fold change [5],log2 fold change (duvelisib),log2 fold change (gandotinib),log2 fold change (tozasertib),log2 fold change (doramapimod),log2 fold change (bafetinib),log2 fold change [6]
SAMHD1 (UniProt Q9Y3Z3),-0.019,-0.072,0.041,-0.021,-0.015,0,0.099,-0.013,0.02,0.044,0.02,-0.071,-0.033,-0.038,0.013,-0.029,0.032,-0.005,-0.071,0.028
RBM5 (UniProt P52756),-0.226,-0.059,0.021,0.01,0.028,0.044,0.134,-0.035,0.182,0.18,0.029,-0.013,0.005,-0.268,-0.058,-0.015,0,0.058,-0.051,0.089
RAP1GAP isoform 4 (UniProt P47736),0.01,-0.138,0.06,0.012,-0.027,0.022,0.01,0.024,0.008,0.026,-0.019,-0.018,-0.044,0.044,-0.032,-0.044,-0.009,-0.001,-0.069,0.007
R3HCC1 (UniProt Q9Y3T6),-0.019,0.023,0.048,0.055,-0.018,-0.004,-0.04,-0.002,0.003,0.008,-0.018,-0.049,0,-0.034,0,0.089,0.006,0.044,0.002,0.08
SBF1 isoform 4 (UniProt O95248),0.005,0.074,-0.054,0.022,-0.099,-0.004,-0.009,0.238,0.008,0.062,-0.029,-0.075,0.088,0.07,-0.039,-0.066,0,-0.004,-0.061,0.006
RBBP8 isoform 2 (UniProt Q99708),0.013,0.07,0.061,-0.023,0.108,-0.039,-0.074,-0.008,0.009,-0.014,-0.042,0.069,-0.085,0.065,0.032,-0.013,0.177,0.024,-0.079,0.007
S100A11 (UniProt P31949),0.085,0.075,0.029,0.059,-0.011,-0.021,0.007,0.024,-0.01,-0.089,0.105,0.006,0.02,0.097,0.052,-0.042,-0.043,0.003,-0.039,-0.032
RIPK1 (UniProt Q13546),0.001,-0.108,0.044,0.065,0.035,-0.017,0.025,-0.025,-0.016,0.042,0.006,-0.002,0.061,-0.026,-0.05,0.256 (active),0.326 (active),0.038,0.007,0.755 (active)
RBM42 (UniProt Q9BTD8),-0.036,-0.022,0.08,0.058,0.077,0.098,-0.28 (active),0.043,-0.062,-0.066,0.05,0.049,0.01,0.026,-0.032,0.04,-0.001,0.216 (active),0.083,-0.01
RMC1 (UniProt Q96DM3),-0.041,-0.019,0.019,0.049,-0.019,0.012,-0.023,0,-0.001,0.005,-0.036,-0.011,-0.013,-0.029,0.024,-0.051,-0.056,0.012,-0.062,0.035
RNF123 (UniProt Q5XPI4),0.011,-0.047,-0.002,-0.027,0.017,0.044,-0.062,-0.004,0.017,0.011,-0.013,-0.029,-0.015,-0.04,-0.068,-0.122,0.029,0.039,-0.002,0.011
SEC13 isoform 3 (UniProt P55735),0.107,0.029,-0.024,-0.06,-0.064,0.002,-0.039,0.02,-0.004,0.03,0,0.023,0.058,0.417 (active),0.02,-0.076,0.01,-0.031,-0.016,-0.068
RPTOR (UniProt Q8N122),0.008,-0.11,0.036,0,-0.048,-0.004,-0.007,-0.012,-0.005,-0.007,-0.001,-0.024,-0.056,-0.044,-0.024,-0.097,0.019,0.025,-0.057,0.009
RFC3 (UniProt P40938),-0.008,-0.142,0.024,0.036,-0.014,0.002,-0.005,0.007,0.029,-0.075,-0.045,-0.009,-0.043,-0.072,0.037,-0.039,0.027,0.016,-0.051,0.1
RCOR3 isoform 3 (UniProt Q9P2K3),-0.005,-0.09,-0.002,0.009,-0.014,0.012,0.088,0.003,-0.006,0.026,0.016,0.023,0.011,0.014,-0.029,-0.024,0.009,-0.048,-0.035,0.004
RHAG (UniProt Q02094),-0.133,0.031,0.043,-0.043,0.037,0.016,0.02,-0.004,0.046,-0.051,-0.046,-0.002,-0.038,-0.381 (active),0.113,0.07,0.05,0.032,0.004,0.184
